hcDAF-12 act: H. contortus DAF-12 nuclear receptor activators, primary screen, cell-based, luminescence, HEK293, lit1-tk-luc reporter. HEK293 hcDAF-12 lit1-tk-luc reporter; 0% DMSO, 100% Δ7-dafachronic acid. activation, % at 6.8 µM. hit rate 1.4% among 370,000;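 active = activation above the mean of all tested compounds plus 3 SD, cut at about 5.5% in these data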;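 also: 100% = response to 3 µM Δ7-dafachronic acid high control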
DAX1 inh-1: DAX1 (NR0B1) inhibitors, primary screen, cell-based, HEK293, Gal4-DAX1, luciferase luminescence | Nuclear receptor subfamily 0 group B member 1 (Homo sapiens), P51843 | AID 504766, 2011 | inhibition, % at 6.75 µM | hit rate 0.99% among 340,000 | HEK293 Gal4-DAX1 luciferase reporter;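 active = inhibition above the mean over all tested compounds plus 3 SD, cut at about 4.2% in these data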;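 also: 0% = DAX1-transfected cells with DMSO and 100% = empty-vector control cells with DMSO; inhibition shows as a rise in luminescence from relieved DAX1 repression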
Target sequence (P51843 207-470 limits assumed): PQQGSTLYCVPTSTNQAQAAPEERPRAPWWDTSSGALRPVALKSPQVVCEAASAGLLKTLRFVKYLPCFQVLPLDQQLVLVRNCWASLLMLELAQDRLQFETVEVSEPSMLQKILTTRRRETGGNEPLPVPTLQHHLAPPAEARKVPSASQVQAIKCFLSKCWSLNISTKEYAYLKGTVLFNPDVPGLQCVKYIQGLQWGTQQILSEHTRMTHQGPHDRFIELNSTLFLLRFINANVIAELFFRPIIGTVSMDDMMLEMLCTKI
DAX1 inh-2: DAX1 (NR0B1) inhibitors on StAR promoter, primary screen, cell-based, luminescence, SF-1 (NR5A1), full-length DAX-1; inhibition, % at 6.8 µM; HEK293T StAR-luciferase reporter, SF-1/DAX-1 repression relief; hit rate 1.1% among 370,000;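 active = inhibition above the mean over all tested compounds plus 3 SD, cut at about 3.6% in these data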;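 also: 0% = DAX-1 cells with DMSO and 100% = cells lacking DAX-1 with DMSO; higher inhibition means more luminescence from relief of DAX-1 repression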
ssDAF12 agonist: S. stercoralis DAF-12 nuclear receptor activators, primary screen, cell-based, luminescence, HEK293, GRIP1 co-expression, lit1-tk-luc; Nuclear hormone receptor DAF-12 (Strongyloides stercoralis); HEK293 ssDAF-12/GRIP1 lit1-tk-luc reporter; % of 3 µM dafachronic acid response; activation, % at 6.8 µM; hit rate 1% among 370,000; AID 652126, 2013;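 active = activation above the mean over all tested compounds plus 3 SD, cut at about 0.9% in these data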;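 also: 0% = DMSO-only wells and 100% = 3 µM delta7-dafachronic acid wells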
hgDAF12 agonist: H. glycines DAF-12 receptor agonists, primary screen, cell-based, luminescence, HEK293, GAL4 fusion, UAS-luciferase; Nuclear hormone receptor DAF-12 (Heterodera glycines), GAL4 fusion; HEK293 GAL4-hgDAF12 UAS-luciferase reporter, agonist luminescence; normalized to butyrate control; activation, % at 6.8 µM; hit rate 1.8% among 370,000;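 active = activation above a cutoff set at the mean of all screened compounds plus 3 SD, cut at about 10% in these data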;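 also: 0% = DMSO wells and 100% = sodium butyrate wells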
Numbers without * were called inactive; · = not tested or not shown. In the library only some 4.1% were active in any assay of this set; here they are far more common.

SMILES	hcDAF-12 act	DAX1 inh-1	DAX1 inh-2	ssDAF12 agonist	hgDAF12 agonist
Nn1c(SCC(=O)Nc2cccc3ccccc23)nnc1-c1n[nH]c2c1CCC2	-2	·	-1	-1	0
NC(=O)C1CCN(C(=O)c2ccc(CS(=O)(=O)c3c(Cl)cccc3Cl)o2)CC1	-1	6.9*	0	-1	4
Cn1cccc1[C@]1(O)C(=O)Nc2ccc(F)cc21	-1	·	-1	-1	-1
COC(=O)C1CN(Cc2ccc(OC)cc2)CCS(=O)(=O)N1Cc1cn(CCOC(C)=O)nn1 (stereo unspecified)	1	·	0	-1	-4
Cc1ccc(CSc2ncnc3c2cnn3-c2ccccc2)cc1	2	1	0	-2	-1
CCOC(=O)c1cnc(SCC(=O)c2ccc(C)cc2)nc1N	-1	-1	0	-1	3
O=C(NCc1ccncc1)[C@@H]1CCCN1C(=O)[C@H]1CCCN1	2	·	0	-1	-1
COc1cc([N+](=O)[O-])ccc1NC(=O)COC(=O)c1n[nH]c2ccccc12	6.3*	-2	0	-1	-1
COc1ccc(OC)c(NC(=O)C(CC(=O)O)NCc2ccco2)c1 (stereo unspecified)	0	1	-1	-1	0
COc1ccc(C(C#N)N2N=C(C)CC2c2ccccc2)cc1OC (stereo unspecified)	0	0	0	0	-2
COC(=O)C1CN(Cc2ccc(Cl)cc2)CCS(=O)(=O)N1Cc1cn(Cc2ccc(C)cc2)nn1 (stereo unspecified)	-4	·	0	-1	1
COc1ccccc1NC(=O)OC1CCC12CCCCC2 (stereo unspecified)	-3	·	-1	-2	4
CCC(=O)Nc1cccc(NC(=O)c2cc3ccccc3o2)c1	2	3	3	-1	11*
CCN(CC)CCCNC(=O)CCC(=O)Nc1ccc2nc(N3CCCCC3)cc(C)c2c1	-1	6.7*	1	-2	2
Cc1cc(N2CCOc3ccccc32)nc2ccccc12	-1	·	·	-2	-2
CCCCOc1ccc(C(=O)NC2CCCCN(CC)C2=O)cc1 (stereo unspecified)	-1	·	0	-1	7
COC(=O)C(Cc1ccccc1)NC(=O)c1ccc(C)cc1 (stereo unspecified)	0	-1	0	1.3*	7
O=C(Nc1nccs1)c1cccc(N2C(=O)C3C4C=CC(C4)C3C2=O)c1 (stereo unspecified)	-1	-1	0	-1	0
Cc1ccc2nc3n(c(=O)c2c1)-c1cc2ccccc2cc1C(=O)NC3Cc1ccccc1 (stereo unspecified)	0	0	3.9*	-1	2
O=C(CNC(=O)c1ccc(Br)cc1)c1ccccc1	4	1	3	0	13*
O=C(NCCc1ccc([N+](=O)[O-])cc1)c1ccccc1	0	1	0	-2	3
CCN(CC)CCOC(=O)c1ccc(NC(=O)CCCN2C(=O)/C(=C\c3cccs3)SC2=S)cc1	-1	1	6.8*	0	-3
CCOC(=O)N1C(=O)C[C@](Sc2ccc(OC)cc2)(C(=O)N2CCOCC2)[C@H]1c1ccc(OC)cc1	0	·	-2	-1	4
COc1cccc(-c2cc(C(=O)NCc3cccs3)no2)c1	2	4	2	0	13*
O=C(Nc1ccc2c(c1)OCO2)c1cc(C2CCCN(C(=O)CCc3ccccc3)C2)on1 (stereo unspecified)	0	·	2	-2	3
SMILES	hcDAF-12 act	DAX1 inh-1	DAX1 inh-2	ssDAF12 agonist	hgDAF12 agonist
Cc1ccc(/C=C2\C(=O)ON=C2c2ccccc2)o1	-1	·	0	-1	0
C=CCN1C(=O)[C@H]2CCC=C[C@H]2[C@@H]1c1cccc(C)c1	-1	-1	0	0	0
CN(CCC1CCOCC1)C(=O)C1CCC(=O)N(CCc2ccccc2)C1 (stereo unspecified)	0	1	1	0	1
C#CCN1CC(N(C)CCOC(=O)c2cc3ccccc3[nH]2)CS1(=O)=O (stereo unspecified)	-1	·	-1	-1	0
CN(C(=O)c1ccccc1C(=O)OCC(=O)c1ccc(Br)cc1)c1ccccc1	0	-1	-1	-1	-3
CCOc1cc(C2NN=C(c3ccccc3)S2)ccc1OCc1ccc(F)cc1 (stereo unspecified)	4	3	2	1.1*	12*
O=C1C[C@H](c2ccc3ccccc3c2)N=C2N1/C(=C\c1ccccc1)[C@@H](c1ccccc1C(F)(F)F)N2Cc1ccc2c(c1)OCO2	2	·	·	-2	5
O=C(Nc1ccc(NC(=O)c2ccc(Cl)cc2Cl)cc1)c1ccc2c(c1)OCO2	1	-2	0	-1	0
Cc1csc(NC(=O)C2CC(=O)N(c3ccc(C)c(C)c3)C2)n1 (stereo unspecified)	-1	0	-1	1.6*	0
O=C1NCCN/C1=C\C(=O)c1ccc(Br)cc1	4	·	2	0	11*
O=C(/C=C/c1ccccc1)Nc1cccc(C(=O)NC2CC2)c1	1	1	3.8*	0	9
Nc1ccc(NC(=O)c2cccs2)cc1	-1	0	1	-2	-1
CC1CCC2(CC1)CCN(CCCOC(=O)Nc1cccc(F)c1)C2=O (stereo unspecified)	-2	·	-2	-2	3
CC(CCc1ccccc1)NC(=O)c1ccc2nc(N3CCOCC3)sc2c1 (stereo unspecified)	-1	1	0	-2	1
CCOC(=O)c1c(NC(=S)NCc2ccccc2)sc2c1CCN(C(=O)OCC)C2	0	6.0*	0	-2	-1
O=C(O)/C=C/C(=O)Nc1c(F)cccc1F	-2	4.2*	0	-1	-1
O=C(N/N=C/c1c[nH]c2ccccc12)c1ccn(Cc2ccc(Cl)cc2Cl)n1	4	1	-1	0	-2
COc1ccc(-c2nc3nc(C)cc(C)n3n2)cc1	5.7*	1	1	0	3
COc1ccc(CN2C(=O)N(c3ccc(OC)cc3)C(=O)C2CC(=O)Nc2ccccc2)cc1 (stereo unspecified)	1	0	-1	-1	-1
O=C1/C(=C\c2ccc3ccccc3c2)CCCc2ccccc21	5	3	3	0	10

Screening results as filed in PubChem.
